Screening results (PubChem)
KAT2A inh = qHTS Assay for Inhibitors of GCN5L2 | GCN5L2 HAT assay, ThioGlo1 CoA-SH fluorescence | Histone acetyltransferase KAT2A (Homo sapiens), Q92830 | Potency, µM (series often up to 58.9 µM), for inactives: at the top dose activity change, negative = inhibition, most hits filed as inhibitors | AID 504327, 2011 | hit rate 0.21% among 390,000
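qHTS, 1536-well. 20nM enzyme, pH 7.5 HEPES/EDTA/Tween-20 buffer; 15 min compound preinc., RT. Start: 75uM H3(1-25), 70uM AcCoA, 50uM ThioGlo1. Read Ex340/Em540 at t=0 (autofluorescence flag) and t=20 min.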
DT40 TDP1 CPT = qHTS for Inhibitors of human tyrosyl-DNA phosphodiesterase 1 (TDP1): qHTS in cells in presence of CPT; chicken DT40 Tdp1-/-;hTDP1 cells + 20 nM CPT, ATP luminescence, 48 h; Potency, µM (highest dose often 46.2 µM), without a hit: at the highest dose activity change, negative = growth inhibition, hits mostly inhibitors; hit rate 12% among 420,000; AID 686979, 2013; also: nearly all actives have a fitted effect of over 55% in size
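Cell growth measured by CellTiter-Glo luminescence after a minimum 48 h, 37 C compound exposure with 20 nM CPT in Tdp1-knockout DT40 cells stably expressing hTDP1, seeded 400/well; qHTS titration format.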
VDR inhibitor = Inhibitors of the vitamin D receptor (VDR): qHTS; VDR-SRC2-3 peptide fluorescence polarization, 2 h; Potency, µM, without a hit: max response, negative = inhibition, usual class: inhibitors; hit rate 0.93% among 400,000
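Compounds are added to VDR with labelled SRC2-3 coactivator peptide and held 2 h at room temperature. Inhibition of the VDR–peptide interaction is then read as a change in fluorescence polarization.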
TDP1 block = qHTS Assay for Inhibitors of Tyrosyl-DNA Phosphodiesterase (TDP1); Potency, µM (top dose mostly 130 µM), without a hit: top-dose activity change, negative = inhibition, actives largely listed as inhibitors; AID 485290, 2010; Tyrosyl-DNA phosphodiesterase 1 (Homo sapiens), Q9NUW8; recombinant TDP1, AlphaScreen DNA substrate cleavage; hit rate 0.28% among 350,000; also: nearly all actives have a fitted effect of over 40% in size
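Signal: AlphaScreen proximity between streptavidin donor and anti-FITC acceptor beads on intact substrate. Reaction: Tdp1 1 nM, substrate 15 nM final, 5 min RT after 15 min compound preincubation.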
DT40 TDP1 no CPT = qHTS for Inhibitors of human tyrosyl-DNA phosphodiesterase 1 (TDP1): qHTS in cells in absence of CPT; DT40 Tdp1-/- hTDP1 cells, no CPT, ATP luminescence, 48 h; Potency, µM (highest dose often 46.2 µM), inactives show at the top dose activity change, negative = growth inhibition, most hits filed as inhibitors; hit rate 15% among 420,000; AID 686978, 2013; also: nearly all actives have a fitted effect of over 55% in size
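Seeded 400 DT40-hTDP1 cells/well (vehicle DMSO, no 20 nM CPT); pinned compounds; ≥48 hr at 37 °C; CellTiter-Glo luminescence as viability measure.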
PLK1 PBD inh = qHTS for Inhibitors of PLK1-PDB (polo-like kinase 1 - polo-box domain): Primary Screen; Serine/threonine-protein kinase PLK1 (Homo sapiens), P53350; Plk1 PBD binding of FITC phosphopeptide, fluorescence polarization; Potency, µM, without a hit: max response, negative = inhibition, usual class: inhibitors; hit rate 2.8% among 360,000; also: series mostly up to about 57 µM; nearly all actives have a fitted effect of over 65% in size
Target sequence (P53350 whole entry, looked up, the tested form may be a part): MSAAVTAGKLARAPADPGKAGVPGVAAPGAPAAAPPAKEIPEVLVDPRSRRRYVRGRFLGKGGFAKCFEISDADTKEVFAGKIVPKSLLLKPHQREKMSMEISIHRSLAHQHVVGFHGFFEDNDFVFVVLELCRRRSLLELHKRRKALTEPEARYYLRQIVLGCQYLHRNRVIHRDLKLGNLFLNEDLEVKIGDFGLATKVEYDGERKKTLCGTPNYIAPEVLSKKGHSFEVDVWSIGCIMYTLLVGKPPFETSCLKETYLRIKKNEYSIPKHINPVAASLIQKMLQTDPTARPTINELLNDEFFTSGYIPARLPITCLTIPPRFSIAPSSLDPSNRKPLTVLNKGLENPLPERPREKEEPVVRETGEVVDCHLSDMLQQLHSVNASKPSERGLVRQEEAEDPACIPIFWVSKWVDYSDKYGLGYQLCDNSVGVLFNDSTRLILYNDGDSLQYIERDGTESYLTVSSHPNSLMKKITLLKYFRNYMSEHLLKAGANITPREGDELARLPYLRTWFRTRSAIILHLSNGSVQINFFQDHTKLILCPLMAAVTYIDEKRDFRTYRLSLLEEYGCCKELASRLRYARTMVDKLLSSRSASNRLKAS
The depositor's hits bear a star; ? = inconclusive; . = no result shown; [ ] = remark or other dose. Only some compounds are listed: those with a hit (about 18% of all), similar ones and a draw of the others. Calls follow the shape of the dose curve; as a rule, active = well fitted curve in the direction sought with a large enough effect; inconclusive = small, poorly fitted or top-dose-only effect, or another doubt; inactive = no such curve, though single readings can be large; an effect the other way counts as inactive or inconclusive. % is scaled to controls: 0 for no effect and ±100 for the full control effect; potency is read from the fitted curve at half-maximal effect.

SMILES	KAT2A inh	DT40 TDP1 CPT	VDR inhibitor	TDP1 block	DT40 TDP1 no CPT	PLK1 PBD inh
CCCSC1=C(C#N)C(c2ccc(OC)cc2)C2=C(CC(C)(C)CC2=O)N1 (stereo not given)	-3%	5.2µM*	-1%	4%	4.1µM*	-12%
CCOC(=O)C(C)Sc1nc(N2CCOCC2)c2c(c1C#N)CC(C)(C)OC2 (stereo not given)	.	0%	7%	.	?	-6%
CCOC(=O)N1CCN(S(=O)(=O)c2cc(-c3nn4c(C)nnc4c4ccccc34)ccc2C)CC1	-5%	?	-5%	3%	26µM*	-6%
CCN(C(=O)c1cc2c(=O)oc3ccccc3c2s1)c1ccc(C)c(C)c1	-5%	?	-22%	0%	?	.
O=C(CSc1nc(-c2ccc(F)cc2)cc(C(F)(F)F)n1)Nc1ccc2c(c1)OCO2	24%	-27%	-8%	-3%	-29%	-10%
S=c1[nH]nc(-c2cc(-c3ccccc3)n[nH]2)n1/N=C/c1ccccc1	-6%	?	-16%	.	-12%	-21%
S=c1[nH]nc(-c2cc(-c3ccccc3)n[nH]2)n1/N=C/C=C/c1ccccc1	-10%	?	-11%	5%	?	-4%
COc1cc(/C=C(\C#N)C(=O)Nc2ccc(C)cc2)ccc1OCc1cc(=O)n2nc(C)sc2n1	-1%	-19%	-14%	1%	-12%	.
N#CCCN(Cc1cccnc1)C(=S)NC(=O)C1CC1	3%	.	.	0%	.	.
O=C(Cc1ccc(Cl)cc1)SCc1ccccc1	-5%	-9%	-18%	32µM*	4%	-11%
O=C(NCCc1ccccc1)c1ccc(NC(=O)C2CC2)cc1	.	?	-12%	.	?	3%
CC(C)(C)CN1C(=O)C(=O)NC[C@@H]1CCCCN	.	-2%	-1%	.	9%	-13%
Cc1ccccc1C(=O)Nc1ccc(N(C)C)c2ccccc12	-6%	?	14%	.	3.7µM*	-17%
Cc1cc(C)cc(C(=O)Nn2cnnc2)c1	2%	8%	0%	.	-2%	-14%
CC(C)CCNC(=O)c1ccccc1SCC(=O)NC1CCCCCCC1	-16%	23µM*	-12%	-1%	?	-6%
COc1ccc(NC(=S)N2CCCN(Cc3cccc(Cl)c3)C2)cc1	-6%	?	-25%	8%	16µM*	-16%
CN(CC(=O)Nc1ccc(Cl)cc1)Cc1cc(=O)n2ccsc2n1	-5%	-23%	-2%	1%	3%	30µM*
O=C(CCSCCc1ccccn1)Nc1ccc(Cl)cc1	1%	-18%	-8%	0%	-18%	.
CC(C)(C)S(=O)(=O)N1C[C@H]2CC/C=C\C/C=C\2[C@@H]1CCO	.	21µM*	.	.	13µM*	-4%
O=C(Nc1ccc(NC(=S)NC(=O)C(c2ccccc2)c2ccccc2)cc1)c1ccccc1	.	?	0%	.	15µM*	?
CC(O)CNCCCOc1ccc(Cl)cc1C(C)(C)C (stereo not given)	-3%	13µM*	6%	0%	13µM*	-6%
